# Experimental data published in ChEMBL document CHEMBL1961873, “Compounds: GSK PKIS; Assays: Nanosyn kinase panel” (2012).
# Assays:
# [1] = molecular target: Platelet-derived growth factor receptor beta (Homo sapiens) (UniProt P09619); settings: at 0.1 µM
# [2] = molecular target: Platelet-derived growth factor receptor beta (Homo sapiens) (UniProt P09619); settings: at 1 µM
# [3] = molecular target: Tyrosine-protein kinase FRK (Homo sapiens) (UniProt P42685); settings: at 0.1 µM
# [4] = molecular target: Tyrosine-protein kinase FRK (Homo sapiens) (UniProt P42685); settings: at 1 µM
# [5] = molecular target: Protein-tyrosine kinase 2-beta (Homo sapiens) (UniProt Q14289); settings: at 0.1 µM
# Sequence of Protein-tyrosine kinase 2-beta (Homo sapiens) (Q14289 whole entry, looked up): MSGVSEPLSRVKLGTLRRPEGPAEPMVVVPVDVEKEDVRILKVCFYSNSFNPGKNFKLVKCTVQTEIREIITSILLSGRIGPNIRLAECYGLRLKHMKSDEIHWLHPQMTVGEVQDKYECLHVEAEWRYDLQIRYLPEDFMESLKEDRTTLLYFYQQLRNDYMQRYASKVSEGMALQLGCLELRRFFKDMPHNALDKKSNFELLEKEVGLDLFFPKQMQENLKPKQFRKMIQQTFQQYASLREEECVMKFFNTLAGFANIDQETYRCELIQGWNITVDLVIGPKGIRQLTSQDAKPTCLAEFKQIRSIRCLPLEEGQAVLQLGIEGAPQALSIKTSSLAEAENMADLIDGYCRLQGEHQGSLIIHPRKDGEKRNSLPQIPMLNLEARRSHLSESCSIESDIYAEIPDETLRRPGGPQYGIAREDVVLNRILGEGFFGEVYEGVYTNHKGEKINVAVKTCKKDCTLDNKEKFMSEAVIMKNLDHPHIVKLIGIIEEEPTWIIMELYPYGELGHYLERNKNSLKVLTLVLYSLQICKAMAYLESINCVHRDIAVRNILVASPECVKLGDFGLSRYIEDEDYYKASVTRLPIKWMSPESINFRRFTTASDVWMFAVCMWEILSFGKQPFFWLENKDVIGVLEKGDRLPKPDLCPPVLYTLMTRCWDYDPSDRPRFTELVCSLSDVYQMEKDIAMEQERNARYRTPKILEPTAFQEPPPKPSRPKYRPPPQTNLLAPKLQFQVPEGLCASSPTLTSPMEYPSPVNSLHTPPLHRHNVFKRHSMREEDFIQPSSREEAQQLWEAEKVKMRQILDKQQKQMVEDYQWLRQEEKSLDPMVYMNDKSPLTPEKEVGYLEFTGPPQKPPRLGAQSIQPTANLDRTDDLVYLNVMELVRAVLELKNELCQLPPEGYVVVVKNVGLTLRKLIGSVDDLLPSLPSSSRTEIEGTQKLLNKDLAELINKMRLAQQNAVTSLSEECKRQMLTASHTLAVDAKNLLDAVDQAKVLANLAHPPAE
# [6] = molecular target: Protein-tyrosine kinase 2-beta (Homo sapiens) (UniProt Q14289); settings: at 1 µM
# [7] = molecular target: Proto-oncogene tyrosine-protein kinase receptor Ret (Homo sapiens) (UniProt P07949); settings: at 0.1 µM
# [8] = molecular target: Proto-oncogene tyrosine-protein kinase receptor Ret (Homo sapiens) (UniProt P07949); settings: at 1 µM
# [9] = system: Proto-oncogene tyrosine-protein kinase receptor Ret (Homo sapiens), P07949 [V804L]; settings: at 0.1 µM
# [10] = system: Proto-oncogene tyrosine-protein kinase receptor Ret (Homo sapiens), P07949 [V804L]; settings: at 1 µM
# [11] = system: Proto-oncogene tyrosine-protein kinase receptor Ret (Homo sapiens), P07949 [Y791F]; settings: at 0.1 µM
# [12] = system: Proto-oncogene tyrosine-protein kinase receptor Ret (Homo sapiens), P07949 [Y791F]; settings: at 1 µM
# [13] = molecular target: Macrophage-stimulating protein receptor (Homo sapiens) (UniProt Q04912); settings: at 0.1 µM
# [14] = molecular target: Macrophage-stimulating protein receptor (Homo sapiens) (UniProt Q04912); settings: at 1 µM
# [15] = molecular target: Proto-oncogene tyrosine-protein kinase ROS (Homo sapiens) (UniProt P08922); settings: at 0.1 µM
# [16] = molecular target: Proto-oncogene tyrosine-protein kinase ROS (Homo sapiens) (UniProt P08922); settings: at 1 µM
# [17] = molecular target: Proto-oncogene tyrosine-protein kinase Src (Homo sapiens) (UniProt P12931); settings: at 0.1 µM
# Sequence of Proto-oncogene tyrosine-protein kinase Src (Homo sapiens) (P12931 2-536 limits assumed): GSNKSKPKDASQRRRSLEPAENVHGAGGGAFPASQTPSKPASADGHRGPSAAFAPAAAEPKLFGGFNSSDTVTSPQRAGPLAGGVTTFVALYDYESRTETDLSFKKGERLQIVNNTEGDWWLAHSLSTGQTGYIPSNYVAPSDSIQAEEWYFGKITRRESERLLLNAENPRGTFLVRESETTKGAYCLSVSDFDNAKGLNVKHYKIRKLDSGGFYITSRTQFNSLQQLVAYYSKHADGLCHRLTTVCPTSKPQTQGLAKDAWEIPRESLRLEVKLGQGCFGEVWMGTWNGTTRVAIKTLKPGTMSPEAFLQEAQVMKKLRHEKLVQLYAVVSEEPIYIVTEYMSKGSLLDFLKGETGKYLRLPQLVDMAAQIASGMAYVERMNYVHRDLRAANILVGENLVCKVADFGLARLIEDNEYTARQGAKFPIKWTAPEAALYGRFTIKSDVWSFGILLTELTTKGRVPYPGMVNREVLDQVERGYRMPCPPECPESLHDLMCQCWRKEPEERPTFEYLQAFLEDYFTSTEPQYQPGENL
# [18] = molecular target: Proto-oncogene tyrosine-protein kinase Src (Homo sapiens) (UniProt P12931); settings: at 1 µM
# [19] = molecular target: Tyrosine-protein kinase Srms (Homo sapiens) (UniProt Q9H3Y6); settings: at 0.1 µM
# [20] = molecular target: Tyrosine-protein kinase Srms (Homo sapiens) (UniProt Q9H3Y6); settings: at 1 µM
# [21] = molecular target: Tyrosine-protein kinase SYK (Homo sapiens) (UniProt P43405); settings: at 0.1 µM
# [22] = molecular target: Tyrosine-protein kinase SYK (Homo sapiens) (UniProt P43405); settings: at 1 µM
# [23] = molecular target: Tyrosine-protein kinase Tec (Homo sapiens) (UniProt P42680); settings: at 0.1 µM
# [24] = molecular target: Tyrosine-protein kinase Tec (Homo sapiens) (UniProt P42680); settings: at 1 µM
# [25] = molecular target: Angiopoietin-1 receptor (Homo sapiens) (UniProt Q02763); settings: at 0.1 µM
# [26] = molecular target: Angiopoietin-1 receptor (Homo sapiens) (UniProt Q02763); settings: at 1 µM
# [27] = molecular target: Non-receptor tyrosine-protein kinase TNK1 (Homo sapiens) (UniProt Q13470); settings: at 0.1 µM
# [28] = molecular target: Non-receptor tyrosine-protein kinase TNK1 (Homo sapiens) (UniProt Q13470); settings: at 1 µM
# [29] = molecular target: Activated CDC42 kinase 1 (Homo sapiens) (UniProt Q07912); settings: at 0.1 µM
# [30] = molecular target: Activated CDC42 kinase 1 (Homo sapiens) (UniProt Q07912); settings: at 1 µM
# [31] = molecular target: High affinity nerve growth factor receptor (Homo sapiens) (UniProt P04629); settings: at 0.1 µM
# [32] = molecular target: High affinity nerve growth factor receptor (Homo sapiens) (UniProt P04629); settings: at 1 µM
# [33] = molecular target: BDNF/NT-3 growth factors receptor (Homo sapiens) (UniProt Q16620); settings: at 0.1 µM
# Sequence of BDNF/NT-3 growth factors receptor (Homo sapiens) (Q16620 32-822 limits assumed): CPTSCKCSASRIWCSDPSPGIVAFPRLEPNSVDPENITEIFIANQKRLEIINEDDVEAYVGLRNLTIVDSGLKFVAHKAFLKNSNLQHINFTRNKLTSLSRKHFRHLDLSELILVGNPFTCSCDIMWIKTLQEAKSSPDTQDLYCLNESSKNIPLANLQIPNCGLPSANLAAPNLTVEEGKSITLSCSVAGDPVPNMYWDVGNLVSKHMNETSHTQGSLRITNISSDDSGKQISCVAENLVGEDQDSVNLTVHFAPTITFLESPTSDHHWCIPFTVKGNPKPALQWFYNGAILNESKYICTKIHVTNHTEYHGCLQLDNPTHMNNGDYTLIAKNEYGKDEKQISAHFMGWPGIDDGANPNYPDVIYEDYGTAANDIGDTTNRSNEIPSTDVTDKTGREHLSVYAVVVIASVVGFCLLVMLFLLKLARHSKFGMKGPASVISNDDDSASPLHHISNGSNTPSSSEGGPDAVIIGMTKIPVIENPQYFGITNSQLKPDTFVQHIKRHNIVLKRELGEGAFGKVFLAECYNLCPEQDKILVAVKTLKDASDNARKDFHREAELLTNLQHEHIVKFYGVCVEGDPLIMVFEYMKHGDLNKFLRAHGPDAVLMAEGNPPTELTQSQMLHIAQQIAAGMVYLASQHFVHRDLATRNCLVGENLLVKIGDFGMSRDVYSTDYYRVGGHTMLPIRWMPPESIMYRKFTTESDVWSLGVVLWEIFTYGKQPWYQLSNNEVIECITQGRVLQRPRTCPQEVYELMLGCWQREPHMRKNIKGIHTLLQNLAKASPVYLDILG
# [34] = molecular target: BDNF/NT-3 growth factors receptor (Homo sapiens) (UniProt Q16620); settings: at 1 µM
# [35] = molecular target: NT-3 growth factor receptor (Homo sapiens) (UniProt Q16288); settings: at 0.1 µM
# [36] = molecular target: NT-3 growth factor receptor (Homo sapiens) (UniProt Q16288); settings: at 1 µM
# [37] = molecular target: Tyrosine-protein kinase TXK (Homo sapiens) (UniProt P42681); settings: at 0.1 µM
# Sequence of Tyrosine-protein kinase TXK (Homo sapiens) (P42681 whole entry): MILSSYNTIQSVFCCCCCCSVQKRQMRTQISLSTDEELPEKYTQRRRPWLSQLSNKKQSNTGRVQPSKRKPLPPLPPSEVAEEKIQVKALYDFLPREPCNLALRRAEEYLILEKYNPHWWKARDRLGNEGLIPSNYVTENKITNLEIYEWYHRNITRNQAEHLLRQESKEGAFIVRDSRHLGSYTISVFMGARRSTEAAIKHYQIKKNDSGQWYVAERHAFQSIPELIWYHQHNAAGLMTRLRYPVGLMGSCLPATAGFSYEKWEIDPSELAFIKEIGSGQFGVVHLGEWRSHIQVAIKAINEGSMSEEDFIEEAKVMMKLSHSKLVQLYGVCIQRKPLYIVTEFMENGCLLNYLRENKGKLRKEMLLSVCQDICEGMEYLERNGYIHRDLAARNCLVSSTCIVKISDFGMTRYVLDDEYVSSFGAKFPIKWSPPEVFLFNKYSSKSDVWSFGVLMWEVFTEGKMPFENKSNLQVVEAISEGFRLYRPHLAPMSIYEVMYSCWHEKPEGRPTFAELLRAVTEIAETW
# [38] = molecular target: Tyrosine-protein kinase TXK (Homo sapiens) (UniProt P42681); settings: at 1 µM
# [39] = molecular target: Non-receptor tyrosine-protein kinase TYK2 (Homo sapiens) (UniProt P29597); settings: at 0.1 µM;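 also: each value is a mean of the inhibition readings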
# [40] = molecular target: Dual specificity protein kinase TTK (Homo sapiens) (UniProt P33981); settings: at 1 µM;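 also: reported figures are mean TTK inhibition at 1 µM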
# [41] = molecular target: Aurora kinase A (Homo sapiens) (UniProt O14965); settings: at 0.1 µM
# Sequence of Aurora kinase A (Homo sapiens) (O14965 whole entry): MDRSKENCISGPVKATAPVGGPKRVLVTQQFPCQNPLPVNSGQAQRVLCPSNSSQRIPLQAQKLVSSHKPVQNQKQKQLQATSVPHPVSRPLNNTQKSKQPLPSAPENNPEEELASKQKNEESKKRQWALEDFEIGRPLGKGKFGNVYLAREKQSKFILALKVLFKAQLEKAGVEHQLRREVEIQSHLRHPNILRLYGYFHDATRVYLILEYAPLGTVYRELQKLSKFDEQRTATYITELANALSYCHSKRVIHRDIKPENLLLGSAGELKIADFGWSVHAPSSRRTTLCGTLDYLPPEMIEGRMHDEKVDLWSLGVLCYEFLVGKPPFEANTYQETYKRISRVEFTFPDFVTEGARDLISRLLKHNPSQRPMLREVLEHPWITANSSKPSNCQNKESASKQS
# [42] = molecular target: Aurora kinase A (Homo sapiens) (UniProt O14965); settings: at 1 µM
# [43] = molecular target: Aurora kinase B (Homo sapiens) (UniProt Q96GD4); settings: at 0.1 µM
# [44] = molecular target: Aurora kinase B (Homo sapiens) (UniProt Q96GD4); settings: at 1 µM
# [45] = molecular target: Aurora kinase C (Homo sapiens) (UniProt Q9UQB9); settings: at 0.1 µM
# [46] = molecular target: Aurora kinase C (Homo sapiens) (UniProt Q9UQB9); settings: at 1 µM
# [47] = molecular target: Serine/threonine-protein kinase 10 (Homo sapiens) (UniProt O94804); settings: at 0.1 µM
# [48] = molecular target: Serine/threonine-protein kinase 10 (Homo sapiens) (UniProt O94804); settings: at 1 µM
# [49] = molecular target: Mitogen-activated protein kinase kinase kinase kinase 2 (Homo sapiens) (UniProt Q12851); settings: at 0.1 µM
# [50] = molecular target: Mitogen-activated protein kinase kinase kinase kinase 2 (Homo sapiens) (UniProt Q12851); settings: at 1 µM
# [51] = molecular target: Mitogen-activated protein kinase kinase kinase kinase 4 (Homo sapiens) (UniProt O95819); settings: at 0.1 µM
# [52] = molecular target: Mitogen-activated protein kinase kinase kinase kinase 4 (Homo sapiens) (UniProt O95819); settings: at 1 µM
# [53] = molecular target: Dual specificity mitogen-activated protein kinase kinase 1 (Homo sapiens) (UniProt Q02750); settings: at 0.1 µM
# Sequence of Dual specificity mitogen-activated protein kinase kinase 1 (Homo sapiens) (Q02750 whole entry): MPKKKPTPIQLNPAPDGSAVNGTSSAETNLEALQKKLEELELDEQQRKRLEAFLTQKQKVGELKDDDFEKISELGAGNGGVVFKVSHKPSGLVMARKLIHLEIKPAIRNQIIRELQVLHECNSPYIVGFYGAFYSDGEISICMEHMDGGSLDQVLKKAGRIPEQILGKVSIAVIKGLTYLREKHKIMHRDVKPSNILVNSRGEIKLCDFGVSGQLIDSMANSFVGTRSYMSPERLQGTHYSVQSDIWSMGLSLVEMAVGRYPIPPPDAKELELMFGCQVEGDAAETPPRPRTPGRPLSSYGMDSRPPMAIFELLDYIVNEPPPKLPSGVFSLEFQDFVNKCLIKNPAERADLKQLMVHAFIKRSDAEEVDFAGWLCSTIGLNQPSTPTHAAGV
# [54] = molecular target: Dual specificity mitogen-activated protein kinase kinase 1 (Homo sapiens) (UniProt Q02750); settings: at 1 µM
# [55] = molecular target: Misshapen-like kinase 1 (Homo sapiens) (UniProt Q8N4C8); settings: at 0.1 µM
# Sequence of Misshapen-like kinase 1 (Homo sapiens) (Q8N4C8 whole entry, looked up): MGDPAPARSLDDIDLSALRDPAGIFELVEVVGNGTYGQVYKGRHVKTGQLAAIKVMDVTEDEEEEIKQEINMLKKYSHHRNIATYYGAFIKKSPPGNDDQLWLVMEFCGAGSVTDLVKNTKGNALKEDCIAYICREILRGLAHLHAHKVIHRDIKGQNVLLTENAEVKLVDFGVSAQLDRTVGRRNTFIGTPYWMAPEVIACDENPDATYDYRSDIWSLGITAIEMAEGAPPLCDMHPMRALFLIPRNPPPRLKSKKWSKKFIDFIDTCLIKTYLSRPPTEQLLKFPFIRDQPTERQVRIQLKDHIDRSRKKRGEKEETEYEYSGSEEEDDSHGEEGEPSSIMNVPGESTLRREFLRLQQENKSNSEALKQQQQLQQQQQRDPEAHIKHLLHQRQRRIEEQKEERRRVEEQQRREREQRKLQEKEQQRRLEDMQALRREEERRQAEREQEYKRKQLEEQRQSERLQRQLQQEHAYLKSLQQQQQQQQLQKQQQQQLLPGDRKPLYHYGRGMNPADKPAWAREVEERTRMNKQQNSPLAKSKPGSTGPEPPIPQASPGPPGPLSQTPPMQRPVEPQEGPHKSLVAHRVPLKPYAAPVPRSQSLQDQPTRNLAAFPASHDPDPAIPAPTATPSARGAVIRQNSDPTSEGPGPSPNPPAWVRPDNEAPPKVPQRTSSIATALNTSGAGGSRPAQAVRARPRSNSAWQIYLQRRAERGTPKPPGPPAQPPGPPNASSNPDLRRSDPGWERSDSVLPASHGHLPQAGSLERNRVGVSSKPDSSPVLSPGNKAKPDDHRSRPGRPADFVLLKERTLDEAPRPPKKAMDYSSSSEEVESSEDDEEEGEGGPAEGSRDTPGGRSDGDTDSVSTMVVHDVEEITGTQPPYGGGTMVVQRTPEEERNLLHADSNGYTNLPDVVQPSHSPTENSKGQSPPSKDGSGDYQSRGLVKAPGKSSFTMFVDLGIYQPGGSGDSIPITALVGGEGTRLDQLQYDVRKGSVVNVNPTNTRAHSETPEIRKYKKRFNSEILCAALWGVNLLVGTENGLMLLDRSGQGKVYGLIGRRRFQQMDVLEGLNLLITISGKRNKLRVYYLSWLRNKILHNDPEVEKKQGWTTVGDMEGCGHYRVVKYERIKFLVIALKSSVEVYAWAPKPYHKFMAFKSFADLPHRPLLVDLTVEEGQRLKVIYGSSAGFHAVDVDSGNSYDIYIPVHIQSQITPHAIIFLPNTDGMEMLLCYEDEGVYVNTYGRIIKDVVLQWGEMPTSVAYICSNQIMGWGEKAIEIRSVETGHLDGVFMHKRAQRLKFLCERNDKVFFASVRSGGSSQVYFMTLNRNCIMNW
# [56] = molecular target: Misshapen-like kinase 1 (Homo sapiens) (UniProt Q8N4C8); settings: at 1 µM
smiles,measurement,setting,value
CNC(=O)Oc1cc(C)c(/C=C/c2cncc(C(=O)NC)c2)c(C)c1,inhibition,[1],8.91%
same,inhibition,[2],49.7%
same,inhibition,[3],2.61%
same,inhibition,[4],13.1%
same,inhibition,[5],10.7%
same,inhibition,[6],6.54%
same,inhibition,[7],-1.48%
same,inhibition,[8],2.54%
same,inhibition,[9],2.06%
same,inhibition,[10],3.32%
same,inhibition,[11],2.2%
same,inhibition,[12],2.71%
same,inhibition,[13],-0.85%
same,inhibition,[14],4.22%
same,inhibition,[15],9.53%
same,inhibition,[16],13.7%
same,inhibition,[17],5.94%
same,inhibition,[18],49.2%
same,inhibition,[19],4.13%
same,inhibition,[20],19.3%
same,inhibition,[21],-1.41%
same,inhibition,[22],-0.86%
same,inhibition,[23],8.66%
same,inhibition,[24],39.1%
same,inhibition,[25],-0.08%
same,inhibition,[26],3.57%
same,inhibition,[27],1.27%
same,inhibition,[28],14.6%
same,inhibition,[29],0.99%
same,inhibition,[30],6.77%
same,inhibition,[31],1.04%
same,inhibition,[32],-0.56%
same,inhibition,[33],1.03%
same,inhibition,[34],0.99%
same,inhibition,[35],-0.56%
same,inhibition,[36],2.73%
same,inhibition,[37],13.4%
same,inhibition,[38],34.7%
same,inhibition,[39],-4.14%
same,inhibition,[40],8.09%
same,inhibition,[41],2.77%
same,inhibition,[42],4.58%
same,inhibition,[43],0.2%
same,inhibition,[44],1.25%
same,inhibition,[45],0.65%
same,inhibition,[46],9.48%
same,inhibition,[47],5.93%
same,inhibition,[48],16.9%
same,inhibition,[49],0.92%
same,inhibition,[50],5.49%
same,inhibition,[51],3.12%
same,inhibition,[52],8.96%
same,inhibition,[53],2.97%
same,inhibition,[54],4.15%
same,inhibition,[55],3.2%
same,inhibition,[56],7.01%
